Source: PubChem BioAssay (EPA / NIEHS)
Inconclusive results are not listed. Active and inactive are the calls of the source. Rule for the calls, unless noted: active = hit-call score of the fitted dose curve at least 0.9, where 1 is the maximum; inactive = score below 0.9.

Tests used:
[1] = molecular target: Paired box protein Pax-6 (Homo sapiens) (UniProt P26367); experiment: ATG_Pax6_CIS: Attagene CIS-FACTORIAL HepG2 Assay for human Paired Box 6 (PAX6) (AID 2282956); details: HepG2 CIS-FACTORIAL PAX6 reporter transcription, RNA readout; actives raise or lower the signal
In short: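 Multiplexed cis-reporter HepG2 system; 24 h treatment; reporter mRNA read by RT-PCR/CE fluorescence; bidirectional fit vs DMSO.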

[2] = ATG_PXRE_CIS: Attagene CIS-FACTORIAL HepG2 Assay for human Pregnane X Receptor Element (PXRE) (AID 2282957); details: HepG2 Attagene CIS-FACTORIAL PXRE reporter, mRNA; actives raise or lower the signal
In short: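 HepG2 cells transiently transfected with cis-regulated multiple reporter transcription units; endogenous factor activity measured as reporter mRNA 24 h after dosing. RT-PCR, fluorescent primer extension, HpaI digestion, capillary electrophoresis; bidirectional fit versus DMSO baseline.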

[3] = ATG_PPRE_CIS: Attagene CIS-FACTORIAL HepG2 Assay for human Peroxisome Proliferator-activated Response Element (PPRE) (AID 2282958); details: HepG2 PPRE cis-element reporter, Attagene transcription factor profiling; actives raise or lower the signal
In short: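 Transcript-level reporter induction in transfected HepG2 cells after 24 h chemical exposure, quantified by fluorescence from RT-PCR products separated by capillary electrophoresis.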

[4] = ATG_RORE_CIS: Attagene CIS-FACTORIAL HepG2 Assay for human RAR-related Orphan Receptor Element (RORE) (AID 2282959); details: HepG2 Attagene cis-factorial RORE reporter, mRNA; actives raise or lower the signal
In short: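 Multiplexed reporter assay measuring mRNA induction from a cis promoter element in transiently transfected HepG2 cells after 24 h treatment. Detection via RT-PCR and capillary electrophoresis fluorescence; DMSO serves as baseline.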

[5] = ATG_Sox_CIS: Attagene CIS-FACTORIAL HepG2 Assay for human SRY-box transcription factor (SOX) (AID 2282960); details: HepG2 Attagene cis-factorial SOX reporter, mRNA; actives raise or lower the signal
In short: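 Cells were transfected with reporter constructs under cis-regulatory promoters, then exposed to chemicals for 24 h. Reporter transcripts were quantified by fluorescence after RT-PCR and capillary electrophoresis; activity was fitted in both directions against DMSO.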

[6] = molecular target: Transcription factor Sp1 (Homo sapiens) (UniProt P08047); experiment: ATG_Sp1_CIS: Attagene CIS-FACTORIAL HepG2 Assay for human Specificity Protein 1 (Sp1) (AID 2282961); details: HepG2 Sp1 cis-reporter transcription, actives raise or lower the signal
In short: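 Measures mRNA induction of an Sp1-linked reporter in HepG2 cells 24 h post-dosing. Multiplexed reporters read by RT-PCR and capillary electrophoresis; DMSO serves as negative control and baseline.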

[7] = ATG_SREBP_CIS: Attagene CIS-FACTORIAL HepG2 Assay for human Sterol Regulatory Element Binding (SREBP) (AID 2282962); details: HepG2 Attagene cis-factorial SREBP reporter, mRNA; actives raise or lower the signal
In short: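 mRNA induction of transfected cis-promoter reporters in HepG2 cells, 24 h post-dose. Detection: RT-PCR with 6-FAM-labelled products, HpaI digest, capillary electrophoresis. DMSO served as negative control and baseline.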

[8] = molecular target: Signal transducer and activator of transcription 3 (Homo sapiens) (UniProt P40763); experiment: ATG_STAT3_CIS: Attagene CIS-FACTORIAL HepG2 Assay for human Signal Transducer and Activator of Transcription 3 (STAT3) (AID 2282963); details: HepG2, Attagene cis-factorial STAT3 reporter transcription; actives raise or lower the signal
In short: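 Values derive from bidirectional fits relative to DMSO of reporter mRNA levels, measured by RT-PCR with capillary electrophoresis, in HepG2 cells carrying transiently transfected cis-regulated reporter units and exposed 24 h.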

[9] = ATG_TA_CIS: Attagene CIS-FACTORIAL HepG2 Assay for human TA Basal Promoter (AID 2282964); details: HepG2 Attagene CIS-factorial TA basal promoter reporter; actives raise or lower the signal
In short: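 HepG2 cells transiently transfected with multiplexed cis-promoter reporter units, dosed 24 h. Reporter mRNA measured by RT-PCR, 6-FAM labelling, HpaI digestion and capillary electrophoresis; bidirectional fit versus DMSO baseline, serving as background control.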

[10] = ATG_TCF_b_cat_CIS: Attagene CIS-FACTORIAL HepG2 Assay for human T-Cell-Factor with beta-catenin (TCF/b-cat) (AID 2282965); details: HepG2 TCF/beta-catenin cis-reporter transcription, actives raise or lower the signal
In short: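 HepG2, transient MRTU transfection, cis-element-driven reporters (endogenous TFs). 24 h compound exposure. Readout: reporter mRNA by RT-PCR + 6-FAM primer extension, HpaI digest, capillary electrophoresis. Gain/loss fit vs DMSO baseline.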

[11] = ATG_TAL_CIS: Attagene CIS-FACTORIAL HepG2 Assay for human TAL Basal Promoter (AID 2282966); details: HepG2 Attagene cis-factorial TAL promoter reporter; actives raise or lower the signal;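 note: background control endpoint measuring basal TAL promoter reporter mRNA not a specific factor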
In short: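 HepG2 cells were transiently transfected with promoter-driven multiplexed reporter units and dosed for 24 h. Reporter mRNA was measured by RT-PCR with capillary electrophoresis fluorescence; bidirectional fits used DMSO as baseline, serving as a background control.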

[12] = ATG_TGFb_CIS: Attagene CIS-FACTORIAL HepG2 Assay for human Transforming Growth Factor (TGF) (AID 2282967); details: HepG2 Attagene CIS TGFb reporter, mRNA transcription; actives raise or lower the signal
In short: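 HepG2 cells transiently transfected with cis-promoter-driven multiplexed reporter units; 24 h compound exposure. Reporter mRNA measured by RT-PCR, 6-FAM labeling, HpaI digestion and capillary electrophoresis; bidirectional fit versus DMSO baseline.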

[13] = molecular target: Nuclear receptor subfamily 1 group I member 3 (Homo sapiens) (UniProt Q14994); experiment: ATG_CAR_TRANS: Attagene TRANS-FACTORIAL HepG2 Assay for human Constitutive Androstane Receptor (CAR) (AID 2282969; active = hit-call score of the fitted dose curve at least 0.9, where 1 is the maximum;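 note: activators raise reporter mRNA above DMSO so AC50 marks induction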); details: HepG2 Attagene TRANS-FACTORIAL CAR reporter
In short: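 HepG2 cells transiently transfected with GAL4-UAS reporter units; TRANS format reads activity of exogenous chimeric NR-Gal4 protein. After 24 h dosing, reporter mRNA quantified by RT-PCR, 6-FAM labelling and capillary electrophoresis; gain of signal fitted against DMSO.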

[14] = molecular target: X-box-binding protein 1 (Homo sapiens) (UniProt P17861); experiment: ATG_Xbp1_CIS: Attagene CIS-FACTORIAL HepG2 Assay for human X-box Binding Protein 1 (XBP1) (AID 2282972); details: HepG2 XBP1 cis-element reporter, Attagene multiplex; actives raise or lower the signal
In short: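 Fluorescence-labelled cDNA fragments from reporter transcripts, separated by capillary electrophoresis, give the signal. Source: HepG2 cells transfected with promoter-driven reporter units, harvested 24 h post-dose. DMSO served as reference for bidirectional curve fitting.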

[15] = ATG_M_19_TRANS: Attagene TRANS-FACTORIAL HepG2 Assay for M19 Transcription Factor (Internal Marker) (AID 2282974; active = hit-call score of the fitted dose curve at least 0.9, where 1 is the maximum); details: HepG2 Attagene TRANS-FACTORIAL M19 internal marker reporter
In short: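 After transfection of HepG2 with GAL4-UAS-driven reporter constructs, cells are dosed for 24 h. Total RNA is reverse-transcribed, reporter sequences PCR-amplified and labelled, then HpaI-digested and sized by capillary electrophoresis.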

[16] = ATG_GAL4_TRANS: Attagene TRANS-FACTORIAL HepG2 Assay for GAL4 (Internal Marker) (AID 2282976; active = hit-call score of the fitted dose curve at least 0.9, where 1 is the maximum); details: HepG2 Attagene TRANS GAL4 internal marker reporter
In short: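 HepG2 cells transiently transfected with multiplexed GAL4-UAS reporter constructs were dosed for 24 h. Reporter mRNA was measured by RT-PCR, 6-FAM primer extension, HpaI digestion and capillary electrophoresis, and gain of signal was fitted relative to DMSO.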

[17] = ATG_VDRE_CIS: Attagene CIS-FACTORIAL HepG2 Assay for human Vitamin D Receptor Element (VDRE) (AID 2282968); details: HepG2 VDRE cis-reporter transcription, actives raise or lower the signal
In short: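 Cell-based multiplexed reporter format in human liver HepG2 cells, 24 h post-dose. Fluorescence from capillary electrophoresis of reporter cDNA gives the signal, with DMSO as negative control and baseline.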

X-box-binding protein 1 (Homo sapiens), sequence (P17861 whole entry, looked up, the tested form may be a part): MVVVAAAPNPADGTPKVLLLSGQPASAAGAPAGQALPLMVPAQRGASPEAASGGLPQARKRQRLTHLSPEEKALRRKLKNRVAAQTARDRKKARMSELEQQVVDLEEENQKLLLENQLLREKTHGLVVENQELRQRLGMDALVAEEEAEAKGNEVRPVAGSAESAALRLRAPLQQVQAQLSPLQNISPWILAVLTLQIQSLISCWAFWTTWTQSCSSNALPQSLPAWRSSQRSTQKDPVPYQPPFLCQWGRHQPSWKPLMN
Signal transducer and activator of transcription 3 (Homo sapiens), sequence (P40763 whole entry, looked up): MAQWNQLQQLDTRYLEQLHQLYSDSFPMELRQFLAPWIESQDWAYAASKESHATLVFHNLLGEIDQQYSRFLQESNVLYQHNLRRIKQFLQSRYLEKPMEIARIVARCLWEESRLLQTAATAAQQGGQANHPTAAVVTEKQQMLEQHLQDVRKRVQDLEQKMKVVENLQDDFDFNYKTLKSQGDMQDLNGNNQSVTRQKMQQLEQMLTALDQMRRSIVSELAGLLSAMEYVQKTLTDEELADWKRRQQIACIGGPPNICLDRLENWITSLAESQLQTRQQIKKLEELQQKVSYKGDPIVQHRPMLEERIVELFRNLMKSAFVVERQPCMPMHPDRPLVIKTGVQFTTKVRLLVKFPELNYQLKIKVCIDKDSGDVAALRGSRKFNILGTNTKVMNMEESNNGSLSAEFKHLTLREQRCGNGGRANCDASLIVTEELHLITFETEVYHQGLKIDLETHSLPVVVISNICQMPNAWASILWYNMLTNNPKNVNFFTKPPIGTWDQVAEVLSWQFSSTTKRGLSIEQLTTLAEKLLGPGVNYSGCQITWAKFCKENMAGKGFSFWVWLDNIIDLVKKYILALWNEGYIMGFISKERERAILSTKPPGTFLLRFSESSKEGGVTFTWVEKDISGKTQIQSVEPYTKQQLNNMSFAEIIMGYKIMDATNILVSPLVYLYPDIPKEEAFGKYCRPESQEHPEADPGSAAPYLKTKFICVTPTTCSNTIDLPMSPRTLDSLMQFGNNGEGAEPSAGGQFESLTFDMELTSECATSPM
Transcription factor Sp1 (Homo sapiens), sequence (P08047 whole entry, looked up): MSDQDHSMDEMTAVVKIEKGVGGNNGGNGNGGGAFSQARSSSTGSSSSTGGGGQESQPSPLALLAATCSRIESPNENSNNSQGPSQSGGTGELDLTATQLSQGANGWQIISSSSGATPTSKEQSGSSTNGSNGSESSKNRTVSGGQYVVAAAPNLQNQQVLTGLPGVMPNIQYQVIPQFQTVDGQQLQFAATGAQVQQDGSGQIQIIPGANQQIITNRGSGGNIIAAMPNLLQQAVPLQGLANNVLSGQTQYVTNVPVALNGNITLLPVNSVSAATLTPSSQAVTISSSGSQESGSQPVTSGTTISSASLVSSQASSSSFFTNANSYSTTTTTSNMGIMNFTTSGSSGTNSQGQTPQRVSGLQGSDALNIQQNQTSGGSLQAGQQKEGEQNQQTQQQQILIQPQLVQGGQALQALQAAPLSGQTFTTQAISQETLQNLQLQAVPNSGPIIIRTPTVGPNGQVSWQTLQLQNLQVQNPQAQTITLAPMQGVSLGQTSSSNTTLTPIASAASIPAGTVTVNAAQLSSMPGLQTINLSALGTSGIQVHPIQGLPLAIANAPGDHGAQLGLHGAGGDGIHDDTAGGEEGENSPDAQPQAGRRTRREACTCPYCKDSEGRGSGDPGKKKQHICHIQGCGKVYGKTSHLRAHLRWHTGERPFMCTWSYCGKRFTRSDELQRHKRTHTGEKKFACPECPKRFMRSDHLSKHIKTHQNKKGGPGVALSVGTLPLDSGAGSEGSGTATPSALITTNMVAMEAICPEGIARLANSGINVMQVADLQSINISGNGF
Paired box protein Pax-6 (Homo sapiens), sequence (P26367 whole entry, looked up): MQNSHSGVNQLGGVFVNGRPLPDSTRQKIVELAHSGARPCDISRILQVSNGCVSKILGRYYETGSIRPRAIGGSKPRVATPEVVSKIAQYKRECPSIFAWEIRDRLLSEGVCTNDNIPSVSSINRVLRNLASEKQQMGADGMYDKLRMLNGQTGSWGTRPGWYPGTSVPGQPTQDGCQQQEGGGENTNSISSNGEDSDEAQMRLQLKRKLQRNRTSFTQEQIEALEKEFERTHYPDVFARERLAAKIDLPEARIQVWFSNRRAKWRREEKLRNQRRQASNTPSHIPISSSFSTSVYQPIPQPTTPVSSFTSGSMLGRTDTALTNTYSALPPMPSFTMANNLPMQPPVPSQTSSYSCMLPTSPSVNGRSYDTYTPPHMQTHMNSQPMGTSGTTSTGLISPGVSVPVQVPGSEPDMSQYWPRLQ
Nuclear receptor subfamily 1 group I member 3 (Homo sapiens), sequence (Q14994 whole entry, looked up, the tested form may be a part): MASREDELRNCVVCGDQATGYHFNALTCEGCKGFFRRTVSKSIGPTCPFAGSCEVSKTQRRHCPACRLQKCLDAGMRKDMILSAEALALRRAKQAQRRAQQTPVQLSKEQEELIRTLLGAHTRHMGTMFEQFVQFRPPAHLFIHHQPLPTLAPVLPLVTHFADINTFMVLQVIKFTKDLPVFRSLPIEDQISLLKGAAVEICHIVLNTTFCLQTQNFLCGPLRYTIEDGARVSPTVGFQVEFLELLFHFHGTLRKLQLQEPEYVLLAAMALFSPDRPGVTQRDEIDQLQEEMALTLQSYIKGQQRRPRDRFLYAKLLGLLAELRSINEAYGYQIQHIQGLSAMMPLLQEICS

| Compound | outcome [1] | AC50 [2] | AC50 [3] | outcome [4] | outcome [5] | outcome [6] | AC50 [7] | outcome [8] | outcome [9] | outcome [10] | outcome [11] | outcome [12] | outcome [13] | outcome [14] | outcome [15] | outcome [16] | outcome [3] | outcome [7] | AC50 [17] | outcome [17] |
| --- | --- | --- | --- | --- | --- | --- | --- | --- | --- | --- | --- | --- | --- | --- | --- | --- | --- | --- | --- | --- |
| CC(C)C[C@H](NC(=O)OCC1c2ccccc2-c2ccccc21)C(=O)O | inactive | 28.2 µM (active) | 14.7 µM (active) | inactive | inactive | inactive | 69.1 µM (active) | inactive | inactive | inactive | inactive | inactive | inactive | inactive | inactive | inactive |  |  |  |  |
| CCC(Cl)C(Cl)C(Cl)CC(Cl)C(Cl)C(C)Cl (centres undefined) | inactive | 0.885 µM (active) |  | inactive | inactive | inactive |  | inactive | inactive | inactive | inactive |  |  | inactive |  |  | inactive | inactive | 3.17 µM (active) |  |
| OCc1cccc(Oc2ccccc2)c1 | inactive | 27.4 µM (active) |  | inactive | inactive | inactive |  | inactive | inactive |  | inactive | inactive |  | inactive | inactive | inactive | inactive | inactive |  | inactive |
| CC(Oc1cc(Cl)ccc1Cl)C(=O)O (centres undefined) | inactive | 82.1 µM (active) | 100 µM (active) | inactive | inactive | inactive |  | inactive | inactive | inactive | inactive | inactive |  | inactive | inactive | inactive |  | inactive |  |  |
